Assay results published in paper PMC4336329 (PLoS ONE, 2015).
Among all 310,000 compounds or so, about 14,000 (4.5%) showed an effect of 50% or more. The effect is printed as a negative number. The list comes from a sample in which strong results are over-represented; it also holds similar structures and randomly drawn compounds.

Biological target: human ether-à-go-go-related gene (hERG) potassium channel (human, UniProt Q12809)
Assay: primary screen, population patch clamp on CHO cells stably expressing hERG; higher = less effect of the substance
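Also: peak tail current of the secondary pulse compared with the same well before compound.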

Sequence of human ether-à-go-go-related gene (hERG) potassium channel (Q12809 whole entry, looked up): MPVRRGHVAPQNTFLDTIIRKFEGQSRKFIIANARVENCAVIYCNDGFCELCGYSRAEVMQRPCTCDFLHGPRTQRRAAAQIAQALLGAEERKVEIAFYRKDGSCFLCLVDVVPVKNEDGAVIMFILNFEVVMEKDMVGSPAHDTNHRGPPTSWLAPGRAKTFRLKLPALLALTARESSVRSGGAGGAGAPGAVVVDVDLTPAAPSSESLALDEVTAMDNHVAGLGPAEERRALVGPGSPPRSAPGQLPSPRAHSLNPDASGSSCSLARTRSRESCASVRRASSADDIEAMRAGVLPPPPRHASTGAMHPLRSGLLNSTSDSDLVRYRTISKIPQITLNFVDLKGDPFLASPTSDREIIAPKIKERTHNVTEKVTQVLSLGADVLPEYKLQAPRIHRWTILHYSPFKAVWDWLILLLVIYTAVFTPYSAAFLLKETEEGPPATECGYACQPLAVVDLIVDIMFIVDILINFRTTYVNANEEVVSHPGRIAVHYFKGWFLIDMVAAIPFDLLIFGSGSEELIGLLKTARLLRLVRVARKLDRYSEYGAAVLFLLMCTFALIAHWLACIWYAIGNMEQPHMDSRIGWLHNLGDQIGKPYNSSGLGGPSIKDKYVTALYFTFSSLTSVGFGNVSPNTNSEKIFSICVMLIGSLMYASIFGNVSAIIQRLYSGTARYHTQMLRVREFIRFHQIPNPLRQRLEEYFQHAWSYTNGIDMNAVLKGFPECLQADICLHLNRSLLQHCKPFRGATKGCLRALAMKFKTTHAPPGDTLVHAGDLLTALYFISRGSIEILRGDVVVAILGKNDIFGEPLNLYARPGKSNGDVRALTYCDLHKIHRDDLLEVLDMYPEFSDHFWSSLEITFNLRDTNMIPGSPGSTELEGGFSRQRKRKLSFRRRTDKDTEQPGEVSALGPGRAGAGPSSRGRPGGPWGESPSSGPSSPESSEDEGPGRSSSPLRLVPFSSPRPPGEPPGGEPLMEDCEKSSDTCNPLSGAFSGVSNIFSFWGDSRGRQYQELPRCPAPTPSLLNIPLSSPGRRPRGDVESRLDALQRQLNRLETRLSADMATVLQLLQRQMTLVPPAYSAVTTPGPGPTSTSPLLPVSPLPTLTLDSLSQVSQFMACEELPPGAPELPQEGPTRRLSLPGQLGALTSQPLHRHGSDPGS

SMILES | hERG current change (%, negative = inhibition) at 10uM [%]
O=C(Nc1ccccc1N1CCCCC1)C1CCN(C(=O)c2ccc(Cl)cc2)CC1 | -69.9
Cc1[nH]c2ccccc2c1C(=O)COC(=O)C(C)C | -6.03
COc1ccc(OCc2nnc(SCC(=O)NCc3ccco3)o2)cc1 | -14.4
CCOC(=O)C1(Cc2ccc(Cl)cc2)CCN(Cc2cnc(N)nc2)CC1 | -74.7
CS(=O)Cc1cc(Oc2ccccc2)nc(-c2ccncc2)n1 (centres unmarked) | -16.5
CN(CCCC(=O)NCc1ccco1)S(=O)(=O)c1ccccc1 | -5.89
Nc1ccc(C(=O)Nc2ccccc2C(=O)O)cc1 | 10.2
Nc1ccc(NC(=O)c2ccco2)c(Cl)c1 | 12.9
CC(=O)c1cccc([N+](=O)[O-])c1 | 17.7
COc1cc(/C=C2\C(=N)N3N=C(C)SC3=NC2=O)cc(OC)c1OCCOc1ccccc1C | 30.7
CCN(CC)c1ccccc1 | 12.7
O=C(Nc1ccccc1N1CCN(c2ccccc2)CC1)c1ccccc1 | 8.61
CCCCCCCCCCOC(=O)Cn1c(COc2cccc(C)c2)[n+](C)c2ccccc21.[Cl-] | -76
CCCc1cc2c(cc1NC(=O)c1ccccc1F)OCO2 | -11.3
CCc1ccc(N(CC(=O)Nc2ccccc2C(=O)N2CCCC2)S(C)(=O)=O)cc1 | -10.6
O=C(Nc1cccc(-n2cnnn2)c1)C1CCCN(Cc2cccc(C(F)(F)F)c2)C1 (centres unmarked) | -59.8
O=C(NCCN1C(=O)S/C(=C/c2ccccc2)C1=O)C1CCCN1C(=O)c1cccs1 (centres unmarked) | -26.9
NS(=O)(=O)c1ccc(NC(=O)CSc2nnc(-c3ccc(O)cc3)o2)cc1 | 25.1
O=C(O)c1cc(-c2cccs2)nn1-c1cccc(Cl)c1 | 17.8
Cc1ccc(CNC(=O)C2CC3Cn4c(nc5cc(Cl)c(Cl)cc54)C3N2C)o1 (centres unmarked) | -58.5
CC(=O)Nc1ccc(C2CN(C)CC2C(=O)c2ccc(Cl)cc2)cc1 (centres unmarked) | -31.8
CCCCCCN1C2=NCCN2c2ccccc21.Cl | -74

SMILES | hERG current change (%, negative = inhibition) at 10uM [%]
Cc1ccc(CN2CCN(CC(=O)NCCCN3CCN(c4ccc(F)cc4)CC3)C2=O)cc1 | -66
COc1ccc(S(=O)(=O)N2CCC(C(=O)c3ccc4c(c3)OCCO4)CC2)cc1 | -6.76
O=C(NCc1ccccc1CN1CCCC1)c1cccc(N2CCCC2=O)c1 | -3.11
Cc1cc(S(=O)(=O)n2cnc3cc([N+](=O)[O-])ccc32)ccc1Cl | -2.69
CCOC(=O)C1(CCOc2ccccc2)CCN(Cc2cc(OC)ccc2OC)CC1 | -73.2
COc1cccc(OCCNC(=O)c2cccc(OC)c2)c1 | -1.4
CC(C)N(Cc1cc2ccccc2[nH]c1=O)C(=O)c1cccc([N+](=O)[O-])c1 | -13.4
CC(=O)NC(CC(=O)Nc1nc(C)cs1)c1ccccc1 (centres unmarked) | 14.1
O=C(NNC(=O)c1ccc([N+](=O)[O-])cc1)c1ccc(Br)cc1 | 14.5
COc1ccc(CCc2nnc(CCC(=O)N(C)Cc3ccnc4ccccc34)o2)cc1 | -37.7
COc1ccccc1NC(=O)c1cccc(S(=O)(=O)N2CCN(Cc3ccccc3)CC2)c1 | -19.6
COc1ccc(CCC(C)Nc2cccc(C)c2)cc1 (centres unmarked) | 4.48
CCN1CCc2c(C#N)c(N3CCCCC3)nc(NCc3ccccc3)c2C1 | -39.8
CCNC(=O)NC(=O)COC(=O)CCCSc1nc2ccccc2s1 | -8.6
CCOC(=O)c1c(NC(=O)c2ccco2)n(C2CCCCC2)c2nc3ccccc3nc12 | -35.6
O=C(CN1CCN(C(=O)C2CCCO2)CC1)Nc1ccc(F)cc1 (centres unmarked) | -66.1
Nc1c(C(=O)NCC2CCCO2)c2nc3ccccc3nc2n1Cc1ccco1 (centres unmarked) | 10.5
NC(=O)NCCCC(=O)OCC(=O)c1ccc2ccccc2c1 | 13.4
COc1ccc(N2CCN(c3cc(C)c4ccc(O)cc4n3)CC2)cc1 | -24.4
Cc1nc2cc(NC(=O)CS(=O)(=O)c3ccccc3)ccc2s1 | -23.8
Cc1ccc(N2C(=O)CC(=O)NC2=O)c(C)c1 | 17.2
O=C1NC(=O)C(CCc2ccncc2)(Cc2cccc(Cl)c2Cl)C(=O)N1c1ccc(Br)cc1 (centres unmarked) | -11
